Assay results taken from publication PMC5540273 (PLoS ONE, 2017).

Columns and labels:
Details in all cases: concentration: 1 μM, replicates: in singlicate; n = 1
[1] = tested on: CSNK2A1
[2] = tested on: CSNK2A2
[3] = tested on: T1, CTK
T1 construct: gene MATK

[4] = tested on: DAPK1
[5] = tested on: DAPK2
[6] = tested on: DAPK3
[7] = tested on: T2, DCAMKL1
T2 construct: gene DCLK1

[8] = tested on: T3, DCAMKL2
T3 construct: gene DCLK2

[9] = tested on: T4, DCAMKL3
T4 construct: gene DCLK3

[10] = tested on: DDR1
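Also: KINOMEscan kinase panel screen.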

SMILES | %Inh [1] [%] | %Inh [2] [%] | %Inh [3] [%] | %Inh [4] [%] | %Inh [5] [%] | %Inh [6] [%] | %Inh [7] [%] | %Inh [8] [%] | %Inh [9] [%] | %Inh [10] [%]
Cc1ccc(O)cc1Nc1cc(C(F)(F)F)nc2ccc(-c3ccncc3)cc12 [GW630823] | 0 | 2 | 2 | 16 | 17 | 11 | 25 | 0 | 15 | 40
Nc1nc(-c2ccc3c(N)n[nH]c3c2)cc(N2CCCCC2)n1 [GSK2228768] | 0 | 12 | 0 | 3 | 0 | 6 | 0 | 15 | 0 | 0
CCc1nc(-c2cccc(C)c2)c(-c2ccnc(NC(=O)c3ccccc3)c2)s1 | 12 | 29 | 0 | 23 | 0 | 0 | 11 | 6 | 0 | 0
CCCc1ccc(S(=O)(=O)NC2CCN(c3ccnc(Nc4ccc(OC)cc4)n3)C2)cc1 (stereo not shown) [GSK1379737] | 0 | 0 | 0 | 0 | 0 | 14 | 7 | 0 | 0 | 15
Clc1cccc(-c2nc(Nc3ccncc3)c3ccccc3n2)c1 [GW873004] | 0 | 14 | 0 | 0 | 0 | 11 | 13 | 0 | 41 | 79
COC(=O)c1cccc(NC(=O)NCCNc2ccnc(Nc3ccc(F)cc3)n2)c1 [GSK1379883] | 0 | 23 | 0 | 0 | 0 | 13 | 88 | 0 | 24 | 0
COc1ccc(Nc2nccc(N3CCC(NC(=O)c4cccc(NC(C)=O)c4)C3)n2)cc1 (stereo not shown) [GSK1379732] | 0 | 1 | 0 | 0 | 13 | 18 | 0 | 0 | 7 | 0
C[C@H]1CC[C@@H](C(=O)Nc2ccccc2)CN1c1cc(-c2ccc3c(N)n[nH]c3c2)nc(N)n1 [GSK2283293] | 12 | 0 | 0 | 7 | 0 | 0 | 23 | 0 | 8 | 0
CC(C)(C)c1ccc(-n2cnc3c(N)ncnc32)cc1 [SKF-97263] | 18 | 0 | 0 | 0 | 0 | 0 | 0 | 12 | 0 | 27
Fc1ccc(Nc2nccc(-c3c(-c4ccc(Cl)cc4)nn4ncccc34)n2)cc1F [GW829058] | 0 | 24 | 30 | 1 | 0 | 8 | 25 | 11 | 0 | 87
CNc1nccc(-c2c(-c3ccc(F)cc3)ncn2C2CCN(C)CC2)n1 [SB-222903] | 0 | 0 | 0 | 0 | 0 | 25 | 19 | 0 | 0 | 65
c1ccc(-c2ccc3c(-c4ccnc(Nc5ccc6c(c5)OCCO6)n4)cnn3n2)cc1 [GW818941] | 18 | 9 | 2 | 0 | 0 | 0 | 0 | 0 | 0 | 0
Cn1cc(-c2ccc3c(c2)CCN3C(=O)Cc2cccc(C(F)(F)F)c2)c2c(N)ncnc21 [GSK2606414] | 1 | 1 | 18 | 3 | 0 | 89 | 8 | 0 | 0 | 99.7
O=C(c1ccc(-c2cc(-c3c[nH]nc3-c3ccccn3)ccn2)cc1)N1CCCC1 [GW792479] | 0 | 0 | 0 | 0 | 33 | 85 | 19 | 10 | 0 | 0
Cn1ccc2ncnc(Oc3ccc(NC(=O)Nc4cccnc4)c(Cl)c3)c21 | 0 | 19 | 21 | 7 | 0 | 0 | 11 | 0 | 0 | 99.3
Nc1n[nH]c2nnc(-c3ccccc3)cc12 [SB-517389] | 0 | 16 | 0 | 28 | 0 | 17 | 11 | 0 | 29 | 9

SMILES | %Inh [1] [%] | %Inh [2] [%] | %Inh [3] [%] | %Inh [4] [%] | %Inh [5] [%] | %Inh [6] [%] | %Inh [7] [%] | %Inh [8] [%] | %Inh [9] [%] | %Inh [10] [%]
Cl.c1ccc(Cn2ncc3cc(Nc4ncnc5ccccc45)ccc32)cc1 [GW273749] | 4 | 13 | 0 | 5 | 0 | 4 | 9 | 0 | 0 | 3
N#Cc1ccc(Oc2ccc(Nc3ncnc4cc[nH]c34)cc2Cl)cc1 | 48 | 24 | 5 | 30 | 16 | 15 | 9 | 24 | 20 | 9
CSc1ccc(NC2=C(c3ccccc3Cl)C(=O)NC2=O)cc1 [SB-342411] | 2 | 10 | 0 | 30 | 16 | 11 | 2 | 0 | 43 | 10
Cl.Cn1ccc(-c2cccc(Nc3ccnc4cc(-c5nccs5)ccc34)c2)n1 [GW525701] | 0 | 0 | 0 | 17 | 0 | 2 | 13 | 0 | 26 | 52
Cl.c1ccc(Cn2ccc3cc(Nc4ncnc5ccccc45)ccc32)cc1 [GW275568] | 4 | 19 | 0 | 21 | 7 | 30 | 22 | 10 | 2 | 8
Cc1cc(N2CCC(NS(=O)(=O)c3ccc(F)cc3)CC2)nc(Nc2cccc(C#N)c2)n1.O=C(O)C(F)(F)F [GSK1653537] | 1 | 11 | 0 | 0 | 0 | 2 | 0 | 0 | 0 | 0
FC(F)(F)c1ccc(-c2nn3ncccc3c2-c2ccnc(Nc3cccc(C(F)(F)F)c3)n2)cc1 [GW828205] | 0 | 0 | 0 | 0 | 0 | 1 | 34 | 0 | 22 | 86
Fc1cccc(COc2ccc(Nc3ncnc4nn5ccccc5c34)cc2Cl)c1 [GW689066] | 0 | 0 | 0 | 0 | 0 | 7 | 0 | 0 | 9 | 0
Fc1cccc(COc2ccc(Nc3ncnc4cc[nH]c34)cc2Cl)c1 | 36 | 22 | 53 | 20 | 45 | 22 | 29 | 8 | 8 | 9
Nc1nccc2scc(-c3ccc4c(c3)CCN4C(=O)Cc3cc(F)ccc3F)c12 [GSK2587663] | 0 | 7 | 0 | 27 | 2 | 7 | 14 | 8 | 11 | 10
O=C(CCO)NCCn1ccc2ncnc(Nc3ccc(Oc4cccc(C(F)(F)F)c4)c(Cl)c3)c21 | 0 | 0 | 0 | 11 | 0 | 0 | 39 | 0 | 0 | 0
O=C(Nc1ccccc1)Nc1ccc(Oc2ccc3nccn3n2)cc1 | 0 | 0 | 100 | 0 | 1 | 0 | 9 | 10 | 59 | 98.6
CCC(CC)(CC)n1cnc2c(N)ncnc21 [SKF-97620] | 0 | 0 | 0 | 16 | 9 | 12 | 0 | 0 | 0 | 0
CCc1nc(-c2cccc(N(C)S(=O)(=O)c3ccccc3)c2)c(-c2ccnc(Nc3ccc(N4CCN(C(C)=O)CC4)nc3)n2)s1 [GSK1645895] | 18 | 6 | 0 | 21 | 0 | 4 | 10 | 0 | 4 | 44
FC(F)(F)c1cc(Nc2nccc(-c3c(-c4ccc(Cl)cc4)nn4ncccc34)n2)ccc1Cl [GW829351] | 0 | 11 | 14 | 0 | 0 | 12 | 0 | 0 | 0 | 78
